# From PubChem BioAssay (NCI)
# The panel holds about 83,000 compounds, 20% with a hit somewhere; the sample as a whole holds those more often.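 Growth was measured after 48 h exposure to one concentration of compound in 96-well plates. Values under 10 count as active.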 A number with no mark means an inactive call. Active and inactive are the calls of the source.
# Experiments:
# Experiment in all cases: NCI-60 one-dose screen, 48 h (100 = growth as untreated, 0 = no growth, -100 = all killed)
# NCI-H23 lung = settings: 10 µM unless noted
# NCI-H226 lung = settings: 10 µM unless noted
# NCI-H322M lung = settings: 10 µM unless noted
# HOP-62 NSCLC = settings: 10 µM unless noted
# NCI-H460 lung = settings: 10 µM unless noted
# 786-0 renal = settings: 10 µM unless noted
# MDA-MB-231 breast = settings: 10 µM unless noted
# SF-268 CNS = settings: 10 µM unless noted
# SF-539 CNS = settings: 10 µM unless noted
# M14 melanoma = settings: 10 µM unless noted
# HCT-15 colon = settings: 10 µM
# U251 CNS = settings: 10 µM unless noted
# UO-31 renal = settings: 10 µM unless noted
# SK-OV-3 ovarian = settings: 10 µM unless noted
# OVCAR-3 ovarian = settings: 10 µM unless noted
# MDA-MB-435 melanoma = settings: 10 µM unless noted
# SW-620 colon = settings: 10 µM unless noted
# MCF7 breast = settings: 10 µM unless noted
# HCT-116 colon = settings: 10 µM unless noted
# KM12 colon = settings: 10 µM unless noted
SMILES,growth (NCI-H23 lung),growth (NCI-H226 lung),growth (NCI-H322M lung),growth (HOP-62 NSCLC),growth (NCI-H460 lung),growth (786-0 renal),growth (MDA-MB-231 breast),growth (SF-268 CNS),growth (SF-539 CNS),growth (M14 melanoma),growth (HCT-15 colon),growth (U251 CNS),growth (UO-31 renal),growth (SK-OV-3 ovarian),growth (OVCAR-3 ovarian),growth (MDA-MB-435 melanoma),growth (SW-620 colon),growth (MCF7 breast),growth (HCT-116 colon),growth (KM12 colon)
C[C@]12CCc3sc(-c4ccc(Cl)cc4)nc3C1=CC[C@@H]1[C@@H]2CC[C@]2(C)C(=O)CC[C@@H]12,71.3%,84.3%,82.6%,66%,72.5%,53.4%,64.3%,64.4%,29.6%,97.6%,34.6%,36.7%,47.3%,79.2%,27.2%,75.7%,22.9%,24.4%,52.3%,66.8%
O=C1C=CC(=O)C2C1C1(Cl)C(Cl)=C(Cl)C2(Cl)C1(Cl)Cl (centres undefined),58%,56.9%,77.2%,63.5%,57.5%,73.9%,44.8%,47.6%,62.5%,44.4%,54.3%,60.8%,44.9%,71%,44.3%,3.15% (active),64.7%,47%,36.3%,38.9%
CC(=O)[O][Hg][c]1ccccc1,-84.5% (active),81.9%,40.1%,-87.9% (active),-52.1% (active),-96.4% (active),-54.8% (active),-86.4% (active),-53.6% (active),-90% (active),-65.5% (active),,-94.2% (active),-5.18% (active),-93.3% (active),-89.2% (active),-92.9% (active),-75.2% (active),-88% (active),-95.3% (active)
O=C(O)c1cccc(CCl)c1,108%,104%,107%,108%,103%,101%,113%,102%,94.3%,95.8%,93%,96.7%,90.3%,99.7%,109%,104%,110%,98.4%,96.7%,96.3%
CC(C)CCC1(CCO)C(=O)NC(=S)NC1=O,110%,105%,105%,105%,109%,110%,104%,95.1%,125%,103%,91.7%,97.2%,84.1%,108%,108%,104%,105%,109%,104%,104%
O=CN1N=C(c2ccc3c(c2)OCO3)CC1c1sc(N(CCCl)CCCl)nc1Cl (centres undefined),101%,95.9%,75.1%,93%,105%,87.8%,89.9%,93.7%,102%,102%,99.5%,98.6%,74.5%,90%,95.5%,97.6%,92.9%,88.9%,83.8%,93.9%
O=CN1N=C(c2ccccc2)CC1c1sc(N(CCCl)CCCl)nc1Cl (centres undefined),87.5%,85.1%,82.4%,86.9%,106%,104%,77.8%,101%,109%,103%,92.8%,96.5%,71.7%,79.2%,96.1%,99.2%,105%,90.1%,89.4%,98.9%
Nc1cccc(CC(=O)Nc2ccc(S(=O)(=O)F)cc2)c1,99.7%,93.9%,104%,90.3%,102%,96.9%,94.4%,107%,97.4%,90.7%,101%,102%,86.2%,92.4%,102%,89.8%,84.3%,86.7%,96.9%,92.2%
COc1ccc(C2=NN(c3ccccc3)C(c3sc(N(CCCl)CCCl)nc3Cl)C2)cc1 (centres undefined),76.7%,76.2%,92.7%,80.1%,99%,103%,68.4%,86.8%,104%,93.6%,97.9%,94.4%,78.6%,75.9%,93.3%,90.5%,92.5%,87.3%,67%,81.4%
CCOC(=O)c1cnc(SCc2ccc(Cl)c(Cl)c2)nc1N1CC1,51.1%,75.6%,69.7%,64.9%,41%,60%,51.7%,74.9%,44.1%,41.8%,33.7%,49%,34.7%,74.6%,54.6%,10.5%,33.8%,29.3%,23.5%,50.5%
C[C@]12CC[C@H]3[C@@H](C[C@@H]4N=C(c5ccc(O)cc5)S[C@@]45C[C@H](O)CC[C@]35C)[C@@H]1CC[C@@H]2O,74.7%,110%,92.8%,46.7%,41.9%,8.35% (active),56.2%,48.6%,8.02% (active),60.5%,29.5%,20.1%,9.33% (active),38.6%,38.6%,92%,71.7%,42.6%,43.8%,60.8%
Fc1ccc(C2=NN(c3ccccc3)C(c3sc(N(CCCl)CCCl)nc3Cl)C2)cc1 (centres undefined),85.4%,74.1%,82.3%,78%,90.7%,92.2%,69%,86.5%,101%,92.2%,94.3%,85.9%,67.6%,76.5%,91.7%,93.9%,84.4%,72.2%,68.2%,81.1%
O=C(NCCNC(=O)c1ccc([As](O)O)cc1)c1ccc([As](O)O)cc1,93%,109%,102%,105%,99.7%,114%,106%,103%,102%,99.1%,107%,103%,96.8%,104%,104%,104%,94.7%,99.7%,101%,99.8%
CC(=O)N1N=C(c2ccccc2)CC1c1sc(N(CCCl)CCCl)nc1Cl (centres undefined),85.8%,89.1%,90.6%,90%,96.2%,99.7%,95.3%,94%,106%,101%,94.8%,92.6%,80%,89.4%,96.4%,97.4%,96.8%,95%,92.5%,95.8%
CC(C)N=C(NC(C)C)N1CC1,113%,108%,118%,108%,116%,116%,96.9%,108%,103%,128%,110%,105%,113%,115%,109%,103%,110%,102%,111%,110%
CN=C(NN)NN,102%,109%,114%,135%,111%,103%,120%,103%,104%,105%,104%,98.5%,90.8%,110%,102%,99.8%,107%,99.3%,109%,108%
